Tau fluor cs: Counterscreen qHTS for Inhibitors of Tau Fibril Formation, Fluorescence Polarization. tau K18 P301L Alexa594 fluorescence, heparin fibrillization. Potency, µM (doses to about 57.7 µM), for the others: at the top dose activity change, negative = decrease. 280,000 tested, 0.93% active; further: nearly all actives have a fitted effect of over 55% in size
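Human tau K18 P301L (15 uM unlabeled, 0.24 uM Alexa 594-labeled) in 100 mM sodium acetate pH 7 with 20 uM heparin, 6 hr at 37 C. ThT 30 uM added, 1 hr ambient; Alexa 594 FP and total fluorescence read at 555/632 nm.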
TexasRed fluor: Total Fluorescence Counterscreen for Inhibitors of the Interaction of Thyroid Hormone Receptor and Steroid Receptor Coregulator 2 | TRb/SRC2 Texas Red total fluorescence interference | Potency, µM (top dose mostly 106 µM), for the others: at the highest dose fluorescence change, negative = quenching | 280,000 tested, 0.29% active | AID 1479, 2009; active means well fitted curve in either direction with a large enough effect; inconclusive means small, poorly fitted or top-dose-only effect
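Human TRβ ligand-binding domain (0.6 uM) and Texas Red SRC2 peptide (20 nM) in Tris buffer with 1 uM T3 and 5% DMSO were incubated with pinned compound for 5 hr at ambient temperature. Total fluorescence was computed as S + 2P (555/632 nm).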
Tau ThT inhib: qHTS for Inhibitors of Tau Fibril Formation, Thioflavin T Binding | recombinant tau K18 P301L (four-repeat tau fragment), heparin-induced fibrillization, ThT fluorescence | Potency, µM (titrated, usually from 57.4 µM), inactives show top-dose activity, negative = inhibition, most hits filed as inhibitors | 270,000 tested, 2.1% active; further: nearly all actives have a fitted effect of over 55% in size
Target sequence (P10636 561-689 P618L limits assumed): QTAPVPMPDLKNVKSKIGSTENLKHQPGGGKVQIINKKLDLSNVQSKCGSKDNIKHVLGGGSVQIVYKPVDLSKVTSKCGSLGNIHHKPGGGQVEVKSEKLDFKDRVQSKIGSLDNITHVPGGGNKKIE
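Heparin-induced (20 uM) aggregation of recombinant human K18 P301L tau, 15 uM unlabeled with 0.24 uM labeled, pH 7 acetate buffer, 6 hr at 37 C with compound. Fibrils quantified by 30 uM ThT fluorescence after 1 hr ambient incubation.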
Tau FP inhib: qHTS for Inhibitors of Tau Fibril Formation, Fluorescence Polarization. Potency, µM (series often up to 57.7 µM), inactives show at the highest dose activity, negative = inhibition, actives largely listed as inhibitors. Microtubule-associated protein tau (Homo sapiens), P10636. 280,000 tested, 0.39% active. K18 P301L tau heparin fibrillization, Alexa594 FP, 6 h; further: nearly all actives have a fitted effect of over 55% in size
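Recombinant K18 P301L […], labeled with Alexa 594 at 0.24 uM over 15 uM unlabeled; heparin inducer 20 uM final; 37 C, 6 hr; FP endpoint.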
GoLoco inh red: qHTS Assay for Inhibitors of RGS12 GoLoco Motif Activity (Red Fluorophore); Gai1:RGS12 GoLoco peptide FP, rhodamine, 10 min; 230,000 tested, 0.44% active; AID 880, 2007; Potency, µM (series often up to 61.6 µM), for inactives: top-dose activity, negative = inhibition, actives largely listed as inhibitors; active means well fitted inhibition curve with a large enough effect, not every such curve was filed as active; inactive means no such curve, though single readings can be large or run the other way; further: nearly all actives have a fitted effect of over 30% in size
TRb-SRC2 inh: qHTS for Inhibitors of the Interaction of Thyroid Hormone Receptor and Steroid Receptor Coregulator 2 | Potency, µM (doses to about 106 µM), without a hit: at the top dose activity change, negative = inhibition, hits mostly inhibitors | Thyroid hormone receptor beta (Homo sapiens), P10828 | TRbeta-SRC2 peptide binding, fluorescence polarization; receptor liganded with 1 µM T3 | AID 1469, 2008 | 280,000 tested, 0.065% active;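 further: plate controls were bound peptide for no effect and peptide without receptor for full effect; nearly all actives have a fitted effect of over 50% in size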
Target sequence (P10828 whole entry, looked up): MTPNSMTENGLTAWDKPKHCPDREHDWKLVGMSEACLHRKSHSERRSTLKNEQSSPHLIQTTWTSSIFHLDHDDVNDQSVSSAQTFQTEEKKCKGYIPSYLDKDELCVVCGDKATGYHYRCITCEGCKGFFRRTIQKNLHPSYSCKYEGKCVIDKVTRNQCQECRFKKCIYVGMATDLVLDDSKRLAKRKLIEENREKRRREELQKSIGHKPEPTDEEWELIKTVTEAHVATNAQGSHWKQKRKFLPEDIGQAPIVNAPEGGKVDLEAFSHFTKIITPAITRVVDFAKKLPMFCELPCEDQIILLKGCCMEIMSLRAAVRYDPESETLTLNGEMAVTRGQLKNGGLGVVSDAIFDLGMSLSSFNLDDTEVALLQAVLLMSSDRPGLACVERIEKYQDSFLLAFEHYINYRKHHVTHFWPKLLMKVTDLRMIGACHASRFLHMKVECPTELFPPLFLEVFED
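TRb LBD 0.6 uM + Texas Red SRC2 peptide 20 nM, 1 uM T3, Tris buffer w/ 5% DMSO; compound pinned, 5 h RT; FP read ex 555/em 632; normalized to unbound and bound controls.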
Numbers without * were called inactive; ? = inconclusive; nt = not tested or not shown; [ ] = dose if it differs, or a comment. Compounds with a hit are over-represented: about 3.1% of the library has one in this group of screens. Unless noted, the call rests on the fitted dose curve; in most records, active means well fitted curve in the direction sought with a large enough effect; inconclusive means small, poorly fitted or top-dose-only effect, or another doubt; inactive means no such curve, though single readings can be large; an effect the other way counts as inactive or inconclusive. Unless noted, on the % scale 0 is the no-effect control and ±100 the full control effect; potency means the concentration at half of the fitted maximal effect.

SMILES	Tau fluor cs	TexasRed fluor	Tau ThT inhib	Tau FP inhib	GoLoco inh red	TRb-SRC2 inh
COc1ccc(N=Cc2c(O)ccc3ccccc23)cc1	?	-7%	8.9µM*	-7%	10%	7%
O=C1NC(=S)CN1c1ccccc1	-19%	-2%	32µM*	?	-8%	3%
CCc1cc(C(c2ccc(F)cc2)N2CCOCC2)c(NC(=O)c2ccccc2)s1 (stereo not drawn)	?	-4%	32µM*	-9%	-5%	-1%
CN1/C(=C/C2CC(=O)N(c3cccc4ccccc34)C2=O)C(C)(C)c2ccccc21 (stereo not drawn)	-17%	1%	?	-2%	113%	-10%
Cc1ccccc1OCCSc1nc2ccc(NC(=O)c3ccccc3)cc2s1	?	-1%	-2%	11µM*	nt	6%
CCN(CC)S(=O)(=O)c1ccc2nc(NC(=O)c3ccccc3OC)sc2c1	-3%	1%	17%	-9%	nt	-3%
Cc1ccccc1CNC(=O)c1ccc(-n2c(C)cc3c2CCCC3)cc1	-16%	4%	?	-14%	nt	-3%
CCN(CC)c1ccc(/C=C(\C#N)c2ccccn2)cc1	?	2%	?	14%	17%	-5%
COc1ccc(N2CCN(c3n[nH]c(N)n3)CC2)cc1	-4%	-1%	-2%	4%	-1%	-1%
COc1ccc(S(=O)(=O)Nc2ccc(O)c(Sc3ncn[nH]3)c2)cc1	-3%	-2%	-2%	8%	-18%	2%
CN(C)c1ccc(-c2nc(N3CCNCC3)c3ccccc3n2)cc1	?	-10%	14µM*	1%	-6%	4%
COc1cc(/C=C/c2nc(N)nc(-c3ccccc3O)n2)cc(OC)c1OC	?	-2%	-16%	?	4%	-16%
O=S(=O)(/C=C/c1ccccc1)c1ccccc1	-4%	1%	-2%	0%	-3%	-23%
N#C/C(=C\c1ccc(Sc2ccc(Cl)cc2)o1)c1nc2ccccc2[nH]1	7.1µM*[quencher]	4%	?	?	29%	-10%
Cc1ccc2c(Cl)cc(Cl)c(OCC(=O)OCC(=O)Nc3ccc(C#N)cc3)c2n1	5%	-3%	9%	?	20µM*	-7%
FC(F)(F)c1nc2ccccc2nc1N/N=C\c1ccccc1	?	-7%	14µM*	1%	7%	-1%
CC(C)(C)C1=CC(=Nc2ccccc2N)C=C(C(C)(C)C)C1=O	18%	-2%[53 µM]	11%	7%	0%	2%[53 µM]
Cc1ccc(N=Cc2nc(/C=C/c3cccc([N+](=O)[O-])c3)oc2O)cc1	-16%	0%	1.4µM*	12%	-8%	-3%
Cc1cc(C)c2c(=O)n(CC(=O)N3CCC(N4CCCCC4)CC3)sc2n1	?	0%	25µM*	25µM*	-50%	0%
CC1CCCN(C2=C(NS(=O)(=O)c3ccc(Cl)cc3)C(=O)c3ccccc3C2=O)C1 (stereo not drawn)	-4%	4%	?	-3%	-14%	0%
COc1cc(/C=N/n2c(=S)[nH]nc(C)c2=O)cc([N+](=O)[O-])c1O	-11%	-2%[53 µM]	-5%	-2%	10%	11%[53 µM]
COc1ccc(CCNC(=O)Cn2c(=O)c3cccn3c3ccc(F)cc32)cc1OC	-24%	9%	?	2%	nt	5%
COc1ccc(NC(=O)c2c(NCc3cccs3)sc3c2CCCC3)c(OC)c1	?	-3%	?	1%	nt	4%
CCOC(=O)c1sc2cc([N+](=O)[O-])cc(SCCO)c2c1N	-26%	0%	2.2µM*	4%	12%	-5%
CC(=O)Nc1sc(NC(=O)c2ccc([N+](=O)[O-])cc2)nc1-c1cccs1	?	-2%	7.9µM*	2%	-3%	0%
SMILES	Tau fluor cs	TexasRed fluor	Tau ThT inhib	Tau FP inhib	GoLoco inh red	TRb-SRC2 inh
Cc1ccc(C)c(Nc2nc(N)c3ccccc3n2)c1	-4%	2%	-1%	3%	4%	-4%
CCC(=O)N1CCc2cc(Br)cc(S(=O)(=O)N3CCCC(C(=O)NCc4ccc(OC)cc4)C3)c21 (stereo not drawn)	-12%	-4%	-1%	0%	nt	-7%
Cc1ccc(C2=NN(C(=S)Nc3ccccc3)C(c3ccco3)C2)cc1 (stereo not drawn)	?	2%	-7%	-5%	10%	-1%
CCOC(=O)Cc1csc(NC(=O)c2ccc(Br)o2)n1	-4%	2%	-19%	1%	5%	8%
Cc1ccc(-c2nc3n(n2)C(=O)CC(c2ccc(C)cc2)S3)cc1 (stereo not drawn)	-14%	-1%	?	-8%	nt	6%
Cc1ccccc1Nc1c(-c2ccccc2O)nc2sccn12	13µM*[quencher]	5%	-13%	?	nt	-4%
COc1ccc(CCNC(=O)Cn2c(=O)c3cccn3c3ccccc32)cc1OC	?	0%	-6%	14µM*	nt	5%
CN(C)c1ccc(C(=O)Nc2nc3c(s2)CCCC3)cc1	?	-6%	7.9µM*	5%	-2%	1%
Fc1ccc(Oc2cnns2)cc1	-1%	-8%	6%	-4%	4%	-6%
CCN(CC)S(=O)(=O)c1cccc(NC(=O)/C=C/c2cccc([N+](=O)[O-])c2)c1	13µM*[quencher]	6%	?	-18%	14%	2%
COc1ccccc1N=C1SC(C(=O)Nc2ccccc2OC)CC(=O)N1C (stereo not drawn)	-9%	?	-2%	0%	nt	2%
COc1ccc(N2CCn3c2nc2c3c(=O)n(CCN3CCOCC3)c(=O)n2C)cc1	8%	-11%	11%	0%	8%	-4%
S=c1[nH]nc(-c2cccnc2)n1-c1ccccc1	-6%	-4%	-16%	-2%	-5%	-7%
O=C(Nc1ccc(Cl)c(Cl)c1)Nc1nc(-c2ccccc2)cs1	?	-2%	12%	18µM*	-2%	2%
Cc1cc2c(c(=O)o1)C(c1ccc([N+](=O)[O-])o1)C(C#N)=C(N)O2 (stereo not drawn)	-25%	28%	14µM*	?	8%	-11%
CCSc1ncc(Cl)c(C(=O)Nc2c(C(=O)Nc3cccc(C)c3)oc3ccccc23)n1	-11%	7%	4%	-9%	nt	0%

Compound activity: PubChem, National Center for Advancing Translational Sciences (NCATS)
